From PubChem BioAssay
CYP2C9 inhib – blockers of cytochrome P450 2C9 activity – biochemical, luminescence, ADME assay, primary screen | P11712 | CYP2C9 Supersomes, luciferin-H conversion | inhibition, % at 5 µM | 20% of 96,000 active;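 active = blocking of liver enzyme CYP2C9 beyond about 50% at 5 µM, limit read from the data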
CYP2C19 inh – blockers of cytochrome P450 2C19 activity – biochemical, luminescence, ADME assay, primary screen. inhibition, % at 5 µM. CYP2C19 Supersomes, luciferin-H EGE luminescence, 30 min. 21% of 96,000 active. P33261;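 active = CYP2C19 inhibition above a set limit at 5 µM in the primary screen, cut at about 50% in these data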;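 also: plate controls were negative control wells for no effect and 2.5 mM tranylcypromine positive control for full effect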
CYP2C19 act – human CYP2C19 activators, primary screen, biochemical, luminescence. recombinant CYP2C19, luciferin-H EGE luminescence; stronger effect = higher value; 0 = fully inhibited enzyme, 1 = untreated enzyme. activation factor at 5 µM. 96,000 tested, under 10 active. AID 1025, 2008;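 active = activation factor of at least 2 at 5 µM in the primary screen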;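 also: 0 = wells with 2.5 mM tranylcypromine and 1 = vehicle-only wells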
PLAP activator – PLAP enzyme activators, biochemical, luminescence, HTS; Alkaline phosphatase, placental type (Homo sapiens), P05187; purified PLAP enzyme, luminescent substrate read-out; stronger effect = higher value; activation fold at 20 µM; 1.2% of 96,000 active; in the data active = activation fold above about 2
Target sequence (P05187 whole entry, looked up): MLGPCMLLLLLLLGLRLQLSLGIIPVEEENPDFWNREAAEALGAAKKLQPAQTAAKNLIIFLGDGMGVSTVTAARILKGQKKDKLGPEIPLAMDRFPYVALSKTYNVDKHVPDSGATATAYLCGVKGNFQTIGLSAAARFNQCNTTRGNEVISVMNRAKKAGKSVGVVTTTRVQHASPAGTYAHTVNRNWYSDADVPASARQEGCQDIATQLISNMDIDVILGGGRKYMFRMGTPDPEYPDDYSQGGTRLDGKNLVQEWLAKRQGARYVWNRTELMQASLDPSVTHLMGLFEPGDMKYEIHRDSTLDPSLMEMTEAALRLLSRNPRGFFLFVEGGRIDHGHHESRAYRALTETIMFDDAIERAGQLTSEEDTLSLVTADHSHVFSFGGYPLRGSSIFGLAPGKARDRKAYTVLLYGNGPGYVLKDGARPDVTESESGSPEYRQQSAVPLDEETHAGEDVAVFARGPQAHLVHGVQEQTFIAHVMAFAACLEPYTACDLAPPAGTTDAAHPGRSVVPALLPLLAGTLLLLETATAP
CYP2C9 act – human CYP2C9 activators, primary screen, biochemical, luminescence; 1.4% of 96,000 active; recombinant CYP2C9, luciferin-H conversion; stronger effect = higher value; factor 1 = untreated enzyme, 0 = blocked; activation factor at 5 µM;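 active = activation factor of 2 or more for CYP2C9 at a 5 µM dose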;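 also: 0 = sulfaphenazole-blocked wells and 1 = vehicle-only wells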
Starred values were filed as active, the others as inactive. An excerpt weighted towards active compounds, which were near 31% of everything screened.

SMILES	CYP2C9 inhib	CYP2C19 inh	CYP2C19 act	PLAP activator	CYP2C9 act
O=C(c1ccccc1)c1coc2ccc(O)c(CN3CCOCC3)c12	56.1*	95.5*	0	1.5	0.4
CCOC(=O)CSc1n[nH]c(NC(=O)c2cccc(C)c2)n1	32.9	24.9	0.8	0.8	0.7
Cc1ccccc1N(CC(=O)Nc1ccccc1C(=O)O)S(C)(=O)=O	89.2*	-5.7	1.1	1.3	0.1
COc1cc2cc(C(c3nnnn3C(C)(C)C)N3CCc4ccccc4C3)c(=O)[nH]c2cc1OC (centres undefined)	80.6*	65.4*	0.3	1.6	0.2
Cc1[nH]c2ccccc2c1C(c1ccccn1)N1CCC(C)CC1 (centres undefined)	-14.0	49.7	0.5	1.3	1.1
CC(=O)n1c2c(c3ccccc31)OC(N)=C(C#N)C2c1ccc(C(C)C)cc1 (centres undefined)	72.2*	38.6	0.6	1	0.3
c1ccc(N=P(c2nc3ccccc3o2)(N2CCOCC2)N2CCOCC2)cc1	-12.4	-6.2	1.1	1.2	1.1
Nc1c(C(=O)Nc2ccc3c(c2)OCCO3)nnn1CCc1ccccc1	79.4*	57.3*	0.4	0.5	0.2
COc1ccc(S(=O)(=O)Cc2ccc(C(=O)NCCCN(C)c3ccccc3)o2)cc1	98.0*	46.8	0.5	1.4	0
CC(=O)OC1CC2(C)C(=O)CCC2C2CCc3cc(O)ccc3C12 (centres undefined)	6.3	-13.1	1.1	1.1	0.9
Cc1cc(C)c2c(=O)c3c(oc2c1)C(=O)N(CCO)C3c1cccc(O)c1 (centres undefined)	53.5*	50.3*	0.5	1.4	0.5
N#Cc1cc2c(nc1SCC(O)CS(=O)(=O)Cc1ccc(Cl)cc1)CCCC2 (centres undefined)	81.3*	59.2*	0.4	1.4	0.2
COC(=O)c1ccccc1NC(=O)Cn1ccnc1	83.6*	99.5*	0	1.2	0.2
O=C(CSc1nc(C2CC2)nc2ccccc12)N1c2ccccc2Sc2ccc(C(F)(F)F)cc21	92.3*	10.7	0.9	1.3	0.1
CCOc1ccc(S(=O)(=O)N(CC(N)=O)c2ccc(C)cc2)cc1	41.3	71.2*	0.3	1	0.6
C=CCOn1c(=O)c(-c2cccs2)[n+]([O-])c2ccccc21	68.1*	56.7*	0.4	1.1	0.3
CCN(CCCNC(=O)CCc1nc(-c2ccc(C)cc2)no1)c1cccc(C)c1	52.3*	34.0	0.7	1.2	0.5
CCCC(=O)C1=C(O)C(C(=O)OC)C(C)(C)CC1=Nc1ccc(N)cc1 (centres undefined)	42.3	51.7*	0.5	1.1	0.6
Cc1ccc(-n2nnnc2SCC(=O)c2cc(C)n(CC3CCCO3)c2C)cc1 (centres undefined)	-13.2	42.3	0.6	0.9	1.1
CCOC(=O)C1C(C)N=C2SCC(=O)N2C1c1cccc(Br)c1 (centres undefined)	85.0*	85.3*	0.1	1.6	0.2
Nc1cc(C(=O)OCC(=O)NCc2ccco2)ccc1Cl	44.4	59.5*	0.4	1.3	0.6
CCN(CC)c1ccc(C2CC(=O)Nc3cc(OC)c(OC)cc32)cc1 (centres undefined)	39.1	39.1	0.6	1.1	0.6
O=C(c1ccc2c(c1)OCCO2)C1CCN(C(=O)c2ccc(F)cc2)CC1	50.3*	72.5*	0.3	1.4	0.5
C/C=C/Cn1c(Br)nc2c1c(=O)n(C)c(=O)n2C	4.5	-0.5	1	1.2	1
Cc1nc2sc(C(c3cccs3)N3CCN(C(=O)c4ccco4)CC3)c(O)n2n1 (centres undefined)	10.4	5.9	0.9	1.2	0.9
SMILES	CYP2C9 inhib	CYP2C19 inh	CYP2C19 act	PLAP activator	CYP2C9 act
CC(C)(C)NC(=O)CN(C(=O)CSc1nnc(COc2ccccc2)o1)c1cccc(F)c1	44.7	14.7	0.9	1.2	0.6
CCOC(=O)c1c(=O)n(O)c2ccc(C)cc2[n+]1[O-]	-18.4	-15.4	1.2	0.9	1.2
CCOC(=O)Cc1csc(NC(=O)CSc2nnc(C)n2C)n1	0.4	-4.7	1	1.1	1
COC(=O)c1ccc(C2C(C(C)=O)=C(C)Nc3ncnn32)cc1 (centres undefined)	25.9	96.5*	0	1.1	0.7
Cc1c(C(=O)NCCC2=CCCCC2)oc2ccc(S(=O)(=O)N3CCC4(CC3)OCCO4)cc12	37.5	18.4	0.8	1.4	0.6
Cn1c(NCCN2CCCCC2)cc(=O)n(C)c1=O	-5.5	-13.6	1.1	1.2	1.1
COC(=O)COc1ccc(S(=O)(=O)NCc2cccnc2)cc1C	1.5	38.6	0.6	0.8	1
O=C(Nc1nc2ccccc2s1)C1CC(=O)N(c2ccc(Cl)cc2)C1 (centres undefined)	54.4*	20.2	0.8	0.9	0.5
N=c1c(C(=O)NCc2ccco2)cc2c(=O)n3ccccc3nc2n1Cc1ccc(Cl)cc1	64.5*	39.0	0.6	1.4	0.4
Cc1ccnc2nc(C(=O)Nc3ccc4c(c3)OCO4)nn12	43.9	75.3*	0.2	0.9	0.6
Cc1cccc(C(=O)NC2CCN(CC(=O)N3CCOCC3)CC2)c1	-0.9	-6.4	1.1	1.1	1
COc1ccc2c(c1)nc(SCC(=O)C(C)(C)C)n2C	-3.8	49.7	0.5	1	1
Cn1c(-c2ccccc2)cnc1N	16.3	11.9	0.9	1	0.8
COC(=O)CSC1=C(C#N)C(c2ccc(C(C)C)cc2)CC(=O)N1 (centres undefined)	45.9	-6.8	1.1	1	0.5
O=C(Nc1cccnc1)C1CC(c2ccccc2O)=NO1 (centres undefined)	51.3*	80.2*	0.2	2*	0.5
Cc1cc(C)nc(-n2nc(C)cc2NC(=O)c2cccc(S(=O)(=O)N3CCOCC3)c2)n1	27.6	5.2	0.9	1.1	0.7
Clc1ccc(NNc2ccnc3cc(Cl)ccc23)cc1	80.2*	66.5*	0.3	0.6	0.2
O=C(NC1CCCC1)C1CCCN(S(=O)(=O)c2ccc(-n3cnnn3)cc2)C1 (centres undefined)	6.8	-13.8	1.1	1	0.9
COc1ccc(NC(=O)C(=O)NCCN2CCN(C(=O)C(c3ccccc3)c3ccccc3)CC2)cc1	16.0	8.8	0.9	1.1	0.8
Cc1ccc2c(CSc3nnc(C4CC4)n3N)cc(=O)oc2c1	10.1	78.5*	0.2	1.1	0.9
N=c1c(C(=O)NCc2ccccc2)cc2c(=O)n3ccccc3nc2n1Cc1ccco1	47.8	25.5	0.7	0.9	0.5
Cn1c(=O)c2c(nc(NCCCO)n2Cc2cccc(C(F)(F)F)c2)n(C)c1=O	29.2	58.6*	0.4	1.4	0.7
O=C(N1CCOCC1)N1CCC(n2nnc3ccccc32)CC1	38.1	6.5	0.9	1.2	0.6
O=C(O)c1coc2ccccc12	45.4	23.8	0.8	0.9	0.5
